Results taken from PubChem BioAssay (Tox21).
“And” between values parts separate entries of the source, which are not always exact repeats. Identical values can stand only once. Inconclusive results are not listed. Some structures have more than one record in an assay (separate samples or runs), and their calls can disagree. The source made the active and inactive calls. Unless noted, the call rests on the fitted dose curve; in most records, active means well fitted curve in the direction sought with a large enough effect in the repeat runs; inconclusive means weak or mixed curves; inactive means no such curve, though single readings can be large; an effect the other way counts as inactive or inconclusive.

Tests used:
[1] = qHTS assay to identify aromatase inhibitors - cell viability counter screen (AID 743084);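 further: cells stimulated with testosterone during compound exposure; nearly all actives have a fitted effect of over 55% in size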; further: potency means the concentration at half of the fitted maximal effect
[2] = molecular target: Aryl hydrocarbon receptor (Homo sapiens) (UniProt P35869); test: qHTS assay to identify small molecule that activate the aryl hydrocarbon receptor (AhR) signaling pathway (AID 743085); further: nearly all actives have a fitted effect of over 15% in size; further: potency means the concentration at half of the fitted maximal effect;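 on activation: HG2L7.5c1 human HepG2 liver cells with stably integrated DRE-driven firefly reporter; series mostly up to about 70 µM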
Outline: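 Cell line HG2L7.5c1 (human hepatoma, 20× DRE-luc). Plated, 5 h 37C, compound/DMSO added, 24 h 37C. CellTiter-Fluor 30 min 37C → fluorescence; then ONE-Glo 30 min RT → luminescence.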

[3] = qHTS assay to identify small molecule antagonists of the peroxisome proliferator-activated receptor gamma (PPARg) signaling pathway - cell viability counter screen (AID 743194); settings: Potency: co-treated with 50 nM rosiglitazone unless noted; further: nearly all actives have a fitted effect of over 55% in size; further: potency means the concentration at half of the fitted maximal effect
Outline: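 Viability was measured as CellTiter-Glo luminescence in GeneBLAzer PPARg UAS-bla HEK293H cells. These cells had been exposed 17 h at 37 C to compounds together with rosiglitazone at 50 nM final, with the beta-lactamase readout taken in the same wells.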

[4] = qHTS assay for small molecule agonists of the antioxidant response element (ARE) signaling pathway (AID 743202; active means well fitted activation curve with a large enough effect in the signal ratio in the repeat runs, not every such curve was filed as active; the % refers to the signal ratio; further: potency means the concentration at half of the fitted maximal effect)
Outline: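 An ARE-responsive beta-lactamase gene stably integrated in HepG2 cells serves as reporter. After 5 h plating and 16 h compound incubation at 37 C, fluorescence of the B/G FRET substrate was measured.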

[5] = qHTS assay for small molecule agonists of the antioxidant response element (ARE) signaling pathway - cell viability counter screen (AID 743203; calls by dose curve; further: nearly all actives have a fitted effect of over 55% in size; further: potency means the concentration at half of the fitted maximal effect)
Outline: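 ARE-bla HepG2 cells were plated, rested 5 h at 37C/5% CO2, then exposed to compounds in DMSO for 16 h. Viability was read as CellTiter-Glo luminescence after 30 min at room temperature, in the same wells as the ARE screen.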

[6] = qHTS assay for small molecule activators of the heat shock response signaling pathway - cell viability counter screen (AID 743209); further: nearly all actives have a fitted effect of over 50% in size; further: potency means the concentration at half of the fitted maximal effect
Outline: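 HSE-bla HeLa cells plated overnight, then exposed to Tox21 compounds (23 nL in DMSO) for 5 h at 37 C. After the bla reporter read, CellTiter-Glo was added in the same wells and luminescence read after 30 min at room temperature.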

[7] = molecular target: Peroxisome proliferator-activated receptor gamma (Homo sapiens) (UniProt P37231); test: qHTS assay to identify small molecule agonists of the peroxisome proliferator-activated receptor gamma (PPARg) signaling pathway (AID 743094; active means well fitted activation curve with a large enough effect in the signal ratio in the repeat runs, not every such curve was filed as active; the % refers to the signal ratio)
Outline: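 GeneBLAzer PPARg UAS-bla HEK293H cells were plated, rested 5 h, then exposed to compounds for 17 h at 37C. Beta-lactamase activity was read by LiveBLAzer B/G FRET substrate fluorescence after 1 h at room temperature.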

[8] = molecular target: Peroxisome proliferator-activated receptor gamma (Homo sapiens) (UniProt P37231); test: qHTS assay to identify small molecule antagonists of the peroxisome proliferator-activated receptor gamma (PPARg) signaling pathway (AID 743191; calls by dose curve; further: nearly all actives have a fitted effect of over 30% in size; further: potency means the concentration at half of the fitted maximal effect)
Outline: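 Beta-lactamase reporter under UAS control in HEK293H PPARg-bla cells; compound treatment 17 h at 37C. Read-out: fluorescence intensity after 1 h room-temperature incubation with LiveBLAzer B/G FRET substrate.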

[9] = qHTS assay for small molecule activators of the heat shock response signaling pathway (AID 743210; active means well fitted activation curve with a large enough effect in the signal ratio in the repeat runs, with a control signal flat, not every such curve was filed as active; the % refers to the signal ratio;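 further: HeLa cells with beta-lactamase reporter driven by heat shock elements; series mostly up to about 63 µM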)
Outline: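 In HSE-bla HeLa cells, 5 h compound incubation (37 C) precedes addition of LiveBLAzer B/G substrate; after 2.5 h at room temperature, fluorescence intensity indicates reporter induction.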

[10] = qHTS assay to identify small molecule that activate the aryl hydrocarbon receptor (AhR) signaling pathway - cell viability counter screen (AID 743086); further: nearly all actives have a fitted effect of over 45% in size; further: potency means the concentration at half of the fitted maximal effect
Outline: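 Cytotoxicity counter screen: CellTiter-Fluor signal (30 min, 37 C) in 4000 HepG2 cells/well carrying the DRE-luciferase reporter, following 24 h compound exposure at 37 C.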

Measured: Potency

Chain of Peroxisome proliferator-activated receptor gamma (Homo sapiens) (P37231 whole entry, looked up): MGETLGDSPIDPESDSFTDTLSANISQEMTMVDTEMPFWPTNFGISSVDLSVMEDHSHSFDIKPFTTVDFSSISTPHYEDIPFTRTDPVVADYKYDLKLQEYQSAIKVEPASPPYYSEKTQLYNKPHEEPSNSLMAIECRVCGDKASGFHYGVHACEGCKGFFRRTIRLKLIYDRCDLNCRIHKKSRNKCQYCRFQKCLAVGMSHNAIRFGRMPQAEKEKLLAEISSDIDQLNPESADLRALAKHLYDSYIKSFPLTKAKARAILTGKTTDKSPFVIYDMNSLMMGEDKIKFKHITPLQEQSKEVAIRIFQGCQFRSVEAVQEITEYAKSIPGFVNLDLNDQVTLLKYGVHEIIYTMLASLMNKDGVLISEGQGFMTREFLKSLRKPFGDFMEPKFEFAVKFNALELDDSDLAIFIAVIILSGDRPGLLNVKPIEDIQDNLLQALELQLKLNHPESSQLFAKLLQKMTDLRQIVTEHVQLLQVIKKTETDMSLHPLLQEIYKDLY
Chain of Aryl hydrocarbon receptor (Homo sapiens) (P35869 whole entry, looked up): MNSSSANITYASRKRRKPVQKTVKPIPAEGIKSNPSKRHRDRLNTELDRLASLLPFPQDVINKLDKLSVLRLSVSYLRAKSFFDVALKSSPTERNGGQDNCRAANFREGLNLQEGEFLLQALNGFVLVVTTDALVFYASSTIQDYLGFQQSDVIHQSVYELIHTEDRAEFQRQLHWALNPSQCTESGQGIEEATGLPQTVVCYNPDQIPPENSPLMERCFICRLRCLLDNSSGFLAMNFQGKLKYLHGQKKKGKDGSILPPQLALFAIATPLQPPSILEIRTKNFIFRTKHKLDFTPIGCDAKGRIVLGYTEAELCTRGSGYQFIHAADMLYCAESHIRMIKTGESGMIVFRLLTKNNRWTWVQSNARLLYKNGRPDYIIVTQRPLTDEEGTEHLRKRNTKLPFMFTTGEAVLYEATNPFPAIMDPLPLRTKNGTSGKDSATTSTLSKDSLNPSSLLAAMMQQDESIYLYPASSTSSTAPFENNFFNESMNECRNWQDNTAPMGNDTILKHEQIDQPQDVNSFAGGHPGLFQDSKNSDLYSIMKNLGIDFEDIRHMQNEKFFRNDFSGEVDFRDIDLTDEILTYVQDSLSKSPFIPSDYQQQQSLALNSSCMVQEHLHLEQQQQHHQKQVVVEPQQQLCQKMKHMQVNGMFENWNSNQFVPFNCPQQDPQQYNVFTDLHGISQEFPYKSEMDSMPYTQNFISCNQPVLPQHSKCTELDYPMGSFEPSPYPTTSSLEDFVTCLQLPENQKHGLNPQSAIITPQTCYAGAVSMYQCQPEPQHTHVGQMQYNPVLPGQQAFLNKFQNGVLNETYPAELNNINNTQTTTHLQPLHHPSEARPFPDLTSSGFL

CC(=O)[O-].CC(=O)[O-].O.O.O.[Pb+2]
active: [4] 2.73 µM
inactive: [1] | [2] | [3] | [5] | [6]

Cc1ccn2nc(S(=O)(=O)Nc3c(F)cccc3F)nc2n1
not listed: [10]
inactive: all other assays above

CSC1=N[C@@](C)(c2ccccc2)C(=O)N1Nc1ccccc1
inactive: [1] | [2] | [10] | [5] | [6] | [9]

CN1CCc2cc(Cl)c(O)cc2[C@H]2c3ccccc3CC[C@@H]21
not listed: [8] | [10]
inactive: all other assays above

Clc1ccc(C(Cl)(Cl)Cl)cc1Cl
active: [2] 26.7 µM
not listed: [4] | [10]
inactive: all other assays above

CC(Cc1ccc(O)cc1)NCC(O)c1cc(O)cc(O)c1 (stereo unspecified)
not listed: [10]
inactive: all other assays above

c1ccc2nc(N3CCNCC3)ccc2c1
not listed: [4] | [5] | [10]
inactive: all other assays above

[Cl-].[Cl-].[Cl-].[Yb+3]
not listed: [7] | [8] | [10]
inactive: all other assays above

CC(=O)[O][Sn]([c]1ccccc1)([c]1ccccc1)[c]1ccccc1
active: [1] 0.344 µM | [10] 0.77 µM | [5] 0.0344 µM | [6] 15.5 µM
inactive: [2]

O=C(N[C@H]1N=C(c2ccccc2F)c2cccc3c2N(CC3)C1=O)c1cc2ccccc2[nH]1
active: [2] 5.31 µM
inactive: [1] | [7] | [3] | [5] | [6]

Cc1cccc(Cc2cnc[nH]2)c1C
active: [2] 13.3 µM
inactive: [1] | [7] | [8] | [5] | [6]

COC(=O)C(C)N(C(=O)c1ccco1)c1c(C)cccc1C (stereo unspecified)
not listed: [10]
inactive: all other assays above

CC(C)N(C(=O)CCl)c1ccccc1
inactive: [2] | [7]
active: [1] 24.3 µM | [8] 3.89 µM and 3.47 µM | [3] 49 µM and 27.5 µM | [5] 6.86 µM and 3.86 µM | [6] 12.3 µM and 5.49 µM

C=CC(=O)[O][Sn]([CH2]CCC)([CH2]CCC)[CH2]CCC
active: [1] 3.44 µM | [3] 0.389 µM | [5] 0.686 µM | [6] 3.09 µM
inactive: [2]

CC(C)NCC(O)c1ccccc1Cl (stereo unspecified)
not listed: [10]
inactive: all other assays above

CCN1CCC2(CC1)COc1cc3c(cc12)N(C(=O)c1ccc(-c2ccc(-c4nnc(C)o4)cc2C)cc1)CC3
active: [1] 39.9 µM | [3] 7.16 µM | [5] 7.1 µM | [6] 45.2 µM
inactive: [2]

COc1ccc2c(c1OC)C(=O)O[C@@H]2[C@H]1c2cc3c(cc2CCN1C)OCO3
active: [1] 2.15 µM
not listed: [3] | [10]
inactive: all other assays above

COc1cnc(OC)n2nc(NS(=O)(=O)c3c(OCC(F)F)cccc3C(F)(F)F)nc12
not listed: [10]
inactive: all other assays above

Cc1c([N+](=O)[O-])c(C)c([N+](=O)[O-])c(C(C)(C)C)c1[N+](=O)[O-]
not listed: [10]
inactive: all other assays above

Oc1cc(Cl)cc(Cl)c1
inactive: [1] | [2] | [7] | [8] | [5] | [9]

CN(C)C(=S)SSC(=S)N(C)C
inactive and 154 nM (active): [10]
inactive: [2] | [6]
active: [1] 944 nM and 75.9 nM and 54.5 nM | [5] 60.3 µM and 13.7 µM and 18.8 µM

O=[N+]([O-])c1cc(C(F)(F)F)c(Cl)c([N+](=O)[O-])c1Nc1ncc(C(F)(F)F)cc1Cl
active: [1] 21.7 µM | [2] 77 µM | [3] 1.1 µM | [5] 7.7 µM | [6] 6.16 µM

CCCCN(CCCC)C(=S)[S-].CCCCN(CCCC)C(=S)[S-].[Ni+2]
not listed: [10]
inactive: all other assays above

COC(=O)/C=C(\C)OP(=O)(OC)OC
inactive: [1] | [2] | [7] | [5] | [6]

CCN(CC)CCc1c[nH]c2ccccc12
inactive: [1] | [2] | [7] | [3] | [5] | [6]

CN
inactive: [1] | [2] | [10] | [5] | [6] | [9]

Clc1cc(Cl)c(-c2cc(Cl)c(Cl)cc2Cl)cc1Cl
not listed: [8] | [10]
inactive: all other assays above

CC(O)C(=O)[O][Hg][c]1ccccc1 (stereo unspecified)
inactive: [2]
active: [1] 1.09 µM | [3] 0.436 µM | [5] 0.686 µM | [6] 1.95 µM

CCC[CH2][Sn]([CH2]CCC)([O]C(C)=O)[O]C(C)=O
inactive: [2]
active: [1] 13.8 µM | [3] 2.78 µM | [5] 6.17 µM

CSC(C)(C)/C=N/O
not listed: [4] | [8] | [10]
inactive: all other assays above

C#CCO
not listed: [10]
inactive: all other assays above

O=S1OCC2C(CO1)C1(Cl)C(Cl)=C(Cl)C2(Cl)C1(Cl)Cl (stereo unspecified)
inactive: [2] | [7]
active: [1] 48.6 µM | [3] 55 µM and 24.5 µM | [5] 54.4 µM | [6] 24.5 µM

O=NN(CCO)CCO
not listed: [3] | [6] | [10]
inactive: all other assays above

O.O.O.O=C([O-])[C@H]([O-])[C@@H]([O-])C(=O)[O-].O=C([O-])[C@H]([O-])[C@@H]([O-])C(=O)[O-].[K+].[K+].[Sb+3].[Sb+3]
inactive: [1] | [2] | [3] | [5] | [6]

CCCN
not listed: [10]
inactive: all other assays above

CCOP(=O)(Sc1ccccc1)Sc1ccccc1
inactive: [1] | [2] | [7] | [5] | [6]
active: [8] 54.9 µM

CCC1COC(Cn2cncn2)(c2ccc(Cl)cc2Cl)O1 (stereo unspecified)
not listed: [2] | [4]
inactive: all other assays above

Nc1ccc(N=Nc2ccccc2)cc1
inactive: [5] | [6]
active: [1] 24.3 µM | [2] 26.5 µM

COP(=S)(OC)Oc1nc(Cl)c(Cl)cc1Cl
inactive: [1] | [7] | [4] | [5] | [6] | [9]

O=C1C2(Cl)C3(Cl)C4(Cl)C(Cl)(Cl)C5(Cl)C3(Cl)C1(Cl)C5(Cl)C24Cl (stereo unspecified)
inactive: [2]
active: [1] 26.9 µM and 52.2 µM | [5] 67.5 µM and 58.5 µM | [6] 48.2 µM

C=CCOC(=O)c1ccccc1N
not listed: [2] | [10]
inactive: all other assays above

Oc1ccc2[nH]cc(CCCCN3CC=C(c4ccccc4)CC3)c2c1
inactive: [1] | [2] | [5] | [6]

COP(=S)(NC(C)C)Oc1ccc(C)cc1[N+](=O)[O-] (stereo unspecified)
not listed: [2] | [3] | [8]
inactive: all other assays above

CO/N=C(/C1=NOCCO1)c1ccccc1Oc1ncnc(Oc2ccccc2Cl)c1F
active: [1] 54.4 µM | [4] 0.544 µM
inactive: [5] | [6]

O=C1C(Cl)=C(Cl)C(=O)C(Cl)=C1Cl
inactive: [10] | [6]
active: [1] 10.8 µM and 13.7 µM | [3] 6.92 µM
inactive and 13.7 µM (active): [5]

Fc1ccc(C(OCCN2CCN(CCCc3ccccc3)CC2)c2ccc(F)cc2)cc1
inactive: [2]
active: [1] 26.6 µM | [5] 29.8 µM

CCN(CC)CCN1C(=O)CN=C(c2ccccc2F)c2cc(Cl)ccc21
not listed: [2] | [3] | [4]
inactive: all other assays above

O=c1[nH]c(Cl)c(Cl)cc1Cl
inactive: [1] | [7] | [3] | [5] | [6] | [9]

C=CCBr
not listed: [2]
inactive: all other assays above

CCOP(=S)(NC(C)C)Oc1ccccc1C(=O)OC(C)C (stereo unspecified)
active: [4] 54.5 µM
inactive: [1] | [10] | [8] | [6] | [9]

CC(Cc1ccc(OCC(=O)O)cc1)NCC(O)c1csc(C(F)(F)F)n1 (stereo unspecified)
not listed: [1]
inactive: all other assays above

O=C(Nc1ccc(F)cc1F)c1cccnc1Oc1cccc(C(F)(F)F)c1
inactive: [1] | [7] | [3] | [5] | [6]
